In PubChem BioAssay AID1851 (National Center for Advancing Translational Sciences (NCATS), 2009):
“And” between values parts separate entries of the source, which are not always exact repeats. Equal values may be shown once. The campaign covered roughly 16,000 compounds. About 4,000 (25%) were called active. About 26% were inconclusive and are not listed. Calls come from the whole dose curve; as a rule, active = well fitted curve in the direction sought with a large enough effect; inconclusive = small, poorly fitted or top-dose-only effect, or effect the other way; inactive = no such curve, though single readings can be large or run the other way. A selection follows. Some structures have more than one record in an assay (separate samples or runs), and their calls can disagree.

target: Cytochrome P450 2C9 (Homo sapiens) (UniProt P11712); experiment: Cytochrome panel assay with activity outcomes; details: recombinant CYP, pro-luciferin dealkylation, luminescence, p450-cyp2c9; series mostly up to 57.1 µM
Sequence (P11712 whole entry, looked up): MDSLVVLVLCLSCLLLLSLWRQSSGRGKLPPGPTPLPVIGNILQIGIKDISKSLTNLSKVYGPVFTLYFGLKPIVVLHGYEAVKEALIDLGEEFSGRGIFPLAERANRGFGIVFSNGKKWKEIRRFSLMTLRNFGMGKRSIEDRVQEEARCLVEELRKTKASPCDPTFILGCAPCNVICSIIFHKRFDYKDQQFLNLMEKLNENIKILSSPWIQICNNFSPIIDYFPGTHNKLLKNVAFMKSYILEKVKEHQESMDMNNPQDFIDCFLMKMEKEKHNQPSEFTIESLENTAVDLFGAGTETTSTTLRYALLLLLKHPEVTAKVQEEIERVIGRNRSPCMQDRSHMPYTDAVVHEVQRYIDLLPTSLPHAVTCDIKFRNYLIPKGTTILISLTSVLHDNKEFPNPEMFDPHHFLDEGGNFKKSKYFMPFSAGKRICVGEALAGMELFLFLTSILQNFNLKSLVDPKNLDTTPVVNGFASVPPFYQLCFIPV
% is set by controls: 0 for no effect and ±100 for the full control effect.

Row | SMILES | activity, negative = inhibition | AC50
1 | Cc1cc2ccccc2c[n+]1CC(O)C[n+]1cc2ccccc2cc1C | 8.36% [at 11.4 µM] (inactive) | 
2 | CCOC(=O)C1CCN(Cc2cnc(Oc3ccc(OC)cc3)s2)CC1 |  | 10 µM (active)
3 | O=[N+]([O-])c1cc(F)c(N2CCOCC2)cc1N1CCCCC1 |  | 7.08 µM (active)
4 | Nc1ccc(S(=O)(=O)Nc2ccccn2)cc1 |  | inactive
5 | COCC(=O)N1CCC2(CCCN(Cc3ccccc3OC)C2)CC1 |  | inactive
6 | O=S(=O)(c1ccccc1)N1CCC2(CCCN(c3ccccc3)C2)CC1 |  | 1.26 µM (active)
7 | O=C(CN1CCN(Cc2ccccc2)CC1)N1CCCc2c1c(=O)oc1ccc(O)cc21 |  | 20 µM (active)
8 | O=C(O)C1=C/C(=C(/c2ccccc2)c2cc(C(=O)O)c(O)c3ccccc23)c2ccccc2C1=O | 1.25% [at 11.4 µM] (inactive) and -1.88% [at 11.4 µM] (inactive) | 
9 | C/C(=N\N=C1\NC(=O)CC(C(=O)O)S1)c1cccs1 (centres undefined) |  | inactive
10 | C=CCc1ccccc1OC[C@H](O)CNC(C)C |  | inactive
11 | C=CCN1CCc2cc(O)c(O)cc2[C@H](c2ccccc2)C1 |  | inactive
12 | C[C@H]1[C@H](C)OC(=O)C[C@H](O)C[C@H](O)C[C@H](O)CC[C@H](O)[C@H](O)CC(=O)C[C@H](O)[C@H](C(=O)O)[C@H](O)C[C@H](O[C@@H]2O[C@@H](C)[C@H](O)[C@@H](N)[C@@H]2O)C=CC=CC=CC=CCCC=CC=C[C@@](C)(O)[C@H]1O | 14.1% [at 11.4 µM] (inactive) | 
13 | CCN(CC)C(=O)CSc1nc2ccc(NC(=O)CSc3nnc(COc4ccccc4C)n3C)cc2s1 |  | 1.58 µM (active)
14 | Cc1c(C(=O)NC2CCCc3ccccc32)oc2ccc(S(=O)(=O)N3CCOCC3)cc12 (centres undefined) |  | 7.08 µM (active)
15 | N=C(N)CCNC(=O)[C@@H]1CCC(N)=N1 | -0.797% [at 11.4 µM] (inactive) | 
16 | CCC/C=C(\CCC)C(NS(=O)(=O)c1cccs1)c1ccc(C(=O)OC)cc1 (centres undefined) |  | 2 µM (active)
17 | CC(C)NC(=O)N1CC[C@@]2(CCCN(C(=O)c3cccn3C)C2)C1 |  | inactive
18 | CCCCCC(=O)N1CCCC(c2nc(-c3ccc(OC)cc3)no2)C1 (centres undefined) |  | 3.55 µM (active)
19 | O=C(NCCN1CCOCC1)c1csc2c1CCCCC2 |  | inactive
20 | COc1ccc(-c2nc3cnc(OC)nc3n(-c3ccc(OC)cc3)c2=O)cc1 |  | inactive
21 | O=c1cc(CSc2nnc(-c3cccnc3)n2-c2ccccc2F)nc2sccn12 |  | inactive
22 | O=C(CSc1nc2ccccc2c(=O)n1CCCC(=O)N1CCCC1)NCc1ccco1 |  | 7.08 µM (active)
23 | c1cncc(CNc2ncncc2-c2cccnc2)c1 | 4.39% [at 2.29 µM] (inactive) | 
24 | O=C(OCCN1CCCCC1)c1c[nH]c2ccccc12 |  | inactive and 2 µM (active)
25 | C#CCN(C)Cc1ccccc1 |  | inactive

Row | SMILES | activity, negative = inhibition | AC50
26 | CCOC(=O)C1CCCN(C(=O)CCCOc2cc(=O)n(C)c3ccccc23)C1 (centres undefined) |  | inactive
27 | O=C(Oc1ccccc1)N1CCC2(CC1)CN(c1ccccc1)C2 |  | inactive
28 | Cc1ccccc1C(=O)N/N=C/c1ccncc1 |  | 12.6 µM (active)
29 | O=C(CSc1nc2ccccc2o1)Nc1nc2ccccc2s1 |  | 3.98 µM (active)
30 | CCN1CCC[C@H]1CNC(=O)c1cc(S(N)(=O)=O)ccc1OC |  | inactive
31 | COc1cc([C@@H](O)CO)ccc1OS(=O)(=O)O |  | inactive
32 | CCCc1cc2c(n1Cc1ccc(OC)cc1)C(C)C1CN(C(=O)c3ccccc3)C(C)(C(=O)OC)C21 (centres undefined) |  | 12.6 µM (active)
33 | O=C(O)c1cc(=O)c2c(Cl)cc(Cl)cc2[nH]1 |  | inactive
34 | CCCCn1c(=N)n(CC(=O)c2ccco2)c2ccccc21 |  | inactive
35 | O=C(c1csnn1)N1CCC[C@@]2(CCN(Cc3nccs3)C2)C1 |  | inactive
36 | COc1cccc(-c2nc(Nc3ccncc3)c3ccccc3n2)c1 | -24.2% [at 2.29 µM] (inactive) | 
37 | CCN(CC)C(=O)CSc1nnc(C2CCCCC2)o1 |  | inactive
38 | CCCN(CCC)C(=O)[C@@H](CCC(=O)O)NC(=O)c1ccccc1 |  | inactive
39 | CC(C)NNC(=O)c1ccncc1 |  | inactive
40 | O=C(CSc1ncnc2nc[nH]c12)c1ccccc1 | -26.2% [at 11.4 µM] (inactive) | 
41 | CCOC(=O)c1cccc2c1-c1ccccc1/C2=N/O |  | 8.91 µM (active)
42 | N=c1nc(N2CCCCC2)cc(N)n1O |  | inactive
43 | Nc1ccc2[nH]cc(CCC(=O)O)c2c1 | -7.47% [at 11.4 µM] (inactive) | 
44 | O=C(NNc1nc2ccccc2s1)C1CC1 |  | inactive
45 | CC(=O)O[C@@H](C)C[N+](C)(C)C |  | inactive
46 | Cc1ccc(C)c(Cn2cnc3c(cnn3C(C)(C)C)c2=O)c1 |  | 8.91 µM (active)
47 | Cc1cccc(C(CC(=O)N2CCCC2)c2ccccc2)c1O (centres undefined) |  | 3.98 µM (active)
48 | Cc1ccc(SCC(=O)NNC(=O)C2CCCCC2)cc1 |  | inactive
49 | N[C@@H]1CONC1=O |  | inactive
